Among the data in PubChem BioAssay (NCI) are growth values, retold here.

Where “and” joins values, the source holds several entries; their conditions need not be identical. Identical values can stand only once. Compounds without any hit were thinned out: in the full panel of roughly 83,000, 20% have a hit.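 Each cell line was grown in a 96-well plate and treated with one concentration of compound for 48 hours. Values below 10 were considered active.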 Values without a mark were called inactive. Calls of active or inactive are those of the source.

Some test systems named below: T-47D breast; BT-549 breast; MDA-MB-435 melanoma; SW-620 colon; MCF7 breast; HCT-116 colon; HCC-2998 colon; KM12 colon.
What all share (assay): NCI-60 one-dose screen, 48 h (100 = growth as untreated, 0 = no growth, -100 = all killed)
Common to all, as to conditions: 10 µM

Turning to `CSC1SCC2C(=O)N(C)C(C(C)C)C(=O)OCC(NC(=O)c3cnc4ccccc4n3)C(=O)NC(C)C(=O)N(C)C1C(=O)N(C)C(C(C)C)C(=O)OCC(NC(=O)c1cnc3ccccc3n1)C(=O)NC(C)C(=O)N2C` (stereo not drawn), the growth with T-47D breast was -8.25% (active); in the assay on BT-549 breast it was -48.3% (active); in the assay with MDA-MB-435 melanoma, -82.8% (active); with SW-620 colon, 1.31% (active); with MCF7 breast it was 2.56% (active); in the assay on HCT-116 colon, -29.5% (active). The growth with HCC-2998 colon is -80.1% (active); with KM12 colon, -5.74% (active).
Turning to `CC[N+](CC)=c1ccc2nc3c(cc(N)c4ccccc43)oc-2c1`, the growth was -44% (active) in the assay on T-47D breast; -53.4% (active) with BT-549 breast; -82.2% (active) in the assay on MDA-MB-435 melanoma; -25.2% (active) in the assay with SW-620 colon; -46.3% (active) in the assay with MCF7 breast; -27.1% (active) in the assay on HCT-116 colon. In addition, the values for the growth in the assay with HCC-2998 colon and in the assay with KM12 colon were -78% (active) and -44.2% (active), respectively.
Take `Cc1nc(N=C(N)N)nc2ccc3ccccc3c12`: the growth in the assay on T-47D breast is -10.6% (active); in the assay with BT-549 breast it was 13.7%; in the assay with MDA-MB-435 melanoma, -4.72% (active); with SW-620 colon, 9.65% (active); in the assay on MCF7 breast it was -18.1% (active); in the assay on HCT-116 colon, 5.64% (active). The growth is 13.3% in the assay on HCC-2998 colon and -9.2% (active) with KM12 colon.
As to `COC1OCC(O)C(O)C1O` (stereo not drawn), the growth with T-47D breast is 105%; in the assay on BT-549 breast it was 105%; in the assay with MDA-MB-435 melanoma it was 100%; in the assay on SW-620 colon it was 99.3%; with MCF7 breast it was 90.7%; in the assay with HCT-116 colon, 102%. The results for the growth in the assay with HCC-2998 colon and in the assay on KM12 colon were 107% and 103%, respectively.
In the case of `Clc1ccc(/C=C/c2ccccn2)c(Cl)c1`, the growth in the assay with T-47D breast was 47.5%; in the assay with BT-549 breast it was 88.4%; in the assay with MDA-MB-435 melanoma it was 104%; in the assay on SW-620 colon, 86%; in the assay with MCF7 breast, 7.59% (active); with HCT-116 colon, 77.7%. For the same compound, the figures for the growth in the assay with HCC-2998 colon and in the assay on KM12 colon were 77.9% and 71.4%, respectively.
On to `OC(CN1CCCC2CCCCC21)c1cc2ccccc2c2ccccc12` (stereo not drawn), for which the growth in the assay with T-47D breast is 14.9%; in the assay with BT-549 breast it was 46%; with MDA-MB-435 melanoma, 32%; in the assay with SW-620 colon, 27.1%; in the assay on MCF7 breast, 7.24% (active); in the assay on HCT-116 colon, 1.99% (active). Also, the values for the growth in the assay with HCC-2998 colon and in the assay with KM12 colon were 13.5% and 15.9%, respectively.
Turning to `CCC(C)(C)c1cc(O)c(C(C)(C)CC)cc1O`, the growth is 60.3% in the assay on T-47D breast; 10.7% in the assay on BT-549 breast; 27.7% in the assay on MDA-MB-435 melanoma; 31.8% in the assay on SW-620 colon; 18.4% in the assay with MCF7 breast; 16.6% in the assay on HCT-116 colon. The growth with KM12 colon was 55.3%.
With `NNc1c2ccccc2nc2ccccc12`, the growth is 74.6% with T-47D breast; 43.8% in the assay on BT-549 breast; 49.4% in the assay on MDA-MB-435 melanoma; 43.9% with SW-620 colon; 40.1% with HCT-116 colon; 57.1% in the assay with HCC-2998 colon. For the same compound, the growth in the assay on KM12 colon is 36.7%.
Take `O=C1NC(=O)c2cc([N+](=O)[O-])ccc21`: the growth in the assay with T-47D breast is 103%; in the assay on BT-549 breast it was 123%; in the assay on MDA-MB-435 melanoma it was 105%; in the assay on SW-620 colon, 103%; in the assay with MCF7 breast, 107%; in the assay on HCT-116 colon, 116%. Further, the growth with HCC-2998 colon was 102%; with KM12 colon it was 110%.
Consider `N=S(c1ccccc1[N+](=O)[O-])c1ccccc1[N+](=O)[O-]`, for which the growth with T-47D breast is -2.34% (active); in the assay with BT-549 breast, 84.7%; in the assay on MDA-MB-435 melanoma it was 62.1%; with SW-620 colon, 17.9%; in the assay on HCT-116 colon, 5.85% (active); in the assay on HCC-2998 colon, 90.4%. Moreover, the growth with KM12 colon was 88.8%.
Take `CCCC1CCC(=C2C(=O)CCC2=O)O1` (stereo not drawn): the growth with T-47D breast was 87.8% and 110%; with BT-549 breast, 86.3% and 106%; with MDA-MB-435 melanoma it was 94.8% and 95.4%; with SW-620 colon, 105%; in the assay with MCF7 breast, 91.9% and 118%; in the assay on HCT-116 colon, 91.9% and 107%. The growth in the assay on HCC-2998 colon was 104% and 99.1%; in the assay on KM12 colon, 105% and 108%.
For the compound `O=C(O)COc1ccc(OCC(=O)O)cc1`, the growth is 5.61% (active) in the assay with T-47D breast; 20.9% in the assay with BT-549 breast; 30.4% in the assay on MDA-MB-435 melanoma; 15.1% with SW-620 colon; 9.02% (active) in the assay with HCT-116 colon; -34.2% (active) in the assay with HCC-2998 colon. Further, in the assay on KM12 colon, the growth was 8.16% (active).
Regarding `CCN1/C(=C/C=C/C=C/c2sc3ccccc3[n+]2CC)Sc2ccccc21`, the growth was -32.2% (active) with T-47D breast; -42.3% (active) in the assay on BT-549 breast; -76.9% (active) in the assay with MDA-MB-435 melanoma; -31.1% (active) in the assay with SW-620 colon; -44.2% (active) with MCF7 breast; -25.9% (active) in the assay with HCT-116 colon. Also, the results for the growth in the assay on HCC-2998 colon and in the assay with KM12 colon were -88.5% (active) and -88.3% (active), respectively.
Take `CCO/C=C1\SC(=S)N(c2cccc(O)c2)C1=O`: the growth in the assay on T-47D breast was 87.4%; with BT-549 breast, 93.8%; in the assay on MDA-MB-435 melanoma, 102%; in the assay with SW-620 colon, 112%; in the assay on MCF7 breast it was 84.1%; in the assay with HCT-116 colon, 96.9%. The growth in the assay with HCC-2998 colon was 111%; in the assay with KM12 colon, 97.2%.
